Results published in ChEMBL document CHEMBL3988442, “University of Dundee, Small-Polar-MMV Screening Library” (2021).
For some assays here: Measured potencies and affinities stand elsewhere.

How the values were obtained:
Design in all cases: scale not given: direction of the effect not stated beside the values
[1] = molecular target: Protein translocase subunit SecA (Escherichia coli (strain K12)) (UniProt P10408); test: Assay to Identify E. coli SecA ATPase Inhibitors; assay type: functional; conditions: 30 µM
Protein translocase subunit SecA (Escherichia coli (strain K12)), sequence (P10408 whole entry): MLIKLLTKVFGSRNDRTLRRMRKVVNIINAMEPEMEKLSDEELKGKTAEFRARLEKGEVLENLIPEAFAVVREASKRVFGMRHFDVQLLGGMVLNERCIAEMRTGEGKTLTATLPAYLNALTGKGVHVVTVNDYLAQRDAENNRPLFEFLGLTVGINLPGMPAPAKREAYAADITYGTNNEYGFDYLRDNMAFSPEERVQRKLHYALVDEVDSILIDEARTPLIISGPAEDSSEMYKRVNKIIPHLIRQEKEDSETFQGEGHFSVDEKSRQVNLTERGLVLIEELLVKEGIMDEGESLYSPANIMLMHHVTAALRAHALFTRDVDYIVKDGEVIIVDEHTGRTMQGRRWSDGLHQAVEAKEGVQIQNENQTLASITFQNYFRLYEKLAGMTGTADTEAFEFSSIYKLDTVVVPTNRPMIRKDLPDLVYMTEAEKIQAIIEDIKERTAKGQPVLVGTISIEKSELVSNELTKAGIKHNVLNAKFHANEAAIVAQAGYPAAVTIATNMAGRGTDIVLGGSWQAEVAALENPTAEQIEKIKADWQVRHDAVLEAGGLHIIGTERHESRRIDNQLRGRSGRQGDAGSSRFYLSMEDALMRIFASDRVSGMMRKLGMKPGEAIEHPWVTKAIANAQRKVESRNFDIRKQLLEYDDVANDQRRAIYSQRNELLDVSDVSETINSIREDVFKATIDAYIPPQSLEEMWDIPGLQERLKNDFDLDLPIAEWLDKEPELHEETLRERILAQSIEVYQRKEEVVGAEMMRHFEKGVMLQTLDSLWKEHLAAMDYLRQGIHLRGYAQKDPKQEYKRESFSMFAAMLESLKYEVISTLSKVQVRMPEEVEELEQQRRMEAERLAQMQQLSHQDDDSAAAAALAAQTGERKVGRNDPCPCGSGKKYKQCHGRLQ

[2] = molecular target: T1, Ubiquitin-activating enzyme e1, putative (Leishmania donovani (strain BPK282A1)) (UniProt E9BSI1); test: Leishmania donovani Ubiquitin Activating Enzyme (LdE1); assay type: functional; conditions: 30 µM
T1 sequence (whole entry): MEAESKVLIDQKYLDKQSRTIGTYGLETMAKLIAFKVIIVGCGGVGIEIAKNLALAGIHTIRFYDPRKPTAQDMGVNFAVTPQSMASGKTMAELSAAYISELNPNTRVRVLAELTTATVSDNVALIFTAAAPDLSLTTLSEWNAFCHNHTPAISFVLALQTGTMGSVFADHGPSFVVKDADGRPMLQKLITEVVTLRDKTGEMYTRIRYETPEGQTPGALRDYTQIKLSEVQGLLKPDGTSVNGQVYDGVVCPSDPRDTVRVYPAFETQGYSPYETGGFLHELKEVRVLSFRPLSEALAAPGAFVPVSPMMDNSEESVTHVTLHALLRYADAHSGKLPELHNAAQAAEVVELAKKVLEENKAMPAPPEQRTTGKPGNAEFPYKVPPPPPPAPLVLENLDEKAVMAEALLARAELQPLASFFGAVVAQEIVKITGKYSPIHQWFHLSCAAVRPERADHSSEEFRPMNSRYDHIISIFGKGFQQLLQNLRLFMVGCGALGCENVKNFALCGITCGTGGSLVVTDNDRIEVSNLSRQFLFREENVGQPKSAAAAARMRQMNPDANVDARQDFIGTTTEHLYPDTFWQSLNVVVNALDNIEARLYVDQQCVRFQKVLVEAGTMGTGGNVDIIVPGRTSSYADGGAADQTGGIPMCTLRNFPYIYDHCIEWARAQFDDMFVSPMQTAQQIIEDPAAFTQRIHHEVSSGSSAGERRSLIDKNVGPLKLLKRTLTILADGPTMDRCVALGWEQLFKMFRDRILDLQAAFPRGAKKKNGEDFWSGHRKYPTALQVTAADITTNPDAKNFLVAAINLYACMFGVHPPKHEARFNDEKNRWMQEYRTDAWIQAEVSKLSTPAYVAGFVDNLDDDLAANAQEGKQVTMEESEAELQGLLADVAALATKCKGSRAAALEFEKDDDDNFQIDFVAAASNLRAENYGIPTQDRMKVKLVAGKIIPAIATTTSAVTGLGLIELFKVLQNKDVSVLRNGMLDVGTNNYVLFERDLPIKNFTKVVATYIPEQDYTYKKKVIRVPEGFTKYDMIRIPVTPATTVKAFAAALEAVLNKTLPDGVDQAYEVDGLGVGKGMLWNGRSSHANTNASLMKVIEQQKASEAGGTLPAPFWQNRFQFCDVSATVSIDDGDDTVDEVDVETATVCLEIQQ

[3] = molecular target: T2, Aspartate--tRNA(Asp/Asn) ligase (Mycobacterium tuberculosis (strain ATCC 25618 / H37Rv)) (UniProt P9WFW3); test: Assay for Asp RNA synthetase-1 from Mycobacterium tuberculosis; assay type: functional; conditions: 30 µM; also: in the data most compounds retested in dose-response had high values
T2 sequence (whole entry): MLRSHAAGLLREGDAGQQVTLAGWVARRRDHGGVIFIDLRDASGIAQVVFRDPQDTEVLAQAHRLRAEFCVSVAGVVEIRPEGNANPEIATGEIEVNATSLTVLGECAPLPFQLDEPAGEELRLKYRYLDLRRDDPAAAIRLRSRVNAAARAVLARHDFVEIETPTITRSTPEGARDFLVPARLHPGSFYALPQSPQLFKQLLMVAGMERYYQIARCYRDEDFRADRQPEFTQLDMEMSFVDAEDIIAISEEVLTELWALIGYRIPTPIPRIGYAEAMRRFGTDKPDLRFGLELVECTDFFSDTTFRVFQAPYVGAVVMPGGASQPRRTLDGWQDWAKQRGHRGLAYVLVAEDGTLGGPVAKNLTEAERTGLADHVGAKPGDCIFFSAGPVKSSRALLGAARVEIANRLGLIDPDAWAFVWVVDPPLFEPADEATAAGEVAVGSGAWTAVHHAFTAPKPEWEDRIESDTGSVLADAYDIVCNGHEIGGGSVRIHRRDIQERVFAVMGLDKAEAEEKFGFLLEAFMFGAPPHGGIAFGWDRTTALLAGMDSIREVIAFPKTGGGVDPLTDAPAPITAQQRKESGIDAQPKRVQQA

[4] = molecular target: AMP-activated protein kinase, AMPK (Homo sapiens) (UniProt P54646+O43741+P54619+Q9UGJ0+Q9Y478+Q13131+Q9UGI9); test: AMP-dependent Kinase enzyme assay. An in vitro enzyme assay that detects ADP turnover that is directly proportional to AMPK activity. This uses naive AMPK that is activated during the assay with MK-8722; assay type: functional; conditions: 30 µM
[5] = molecular target: Sialic acid-binding Ig-like lectin 9 (Homo sapiens) (UniProt Q9Y336); test: Hs-Siglec9 ALPHAscreen SOP 20170721; conditions: 10 µM
Sialic acid-binding Ig-like lectin 9 (Homo sapiens), sequence (Q9Y336 whole entry): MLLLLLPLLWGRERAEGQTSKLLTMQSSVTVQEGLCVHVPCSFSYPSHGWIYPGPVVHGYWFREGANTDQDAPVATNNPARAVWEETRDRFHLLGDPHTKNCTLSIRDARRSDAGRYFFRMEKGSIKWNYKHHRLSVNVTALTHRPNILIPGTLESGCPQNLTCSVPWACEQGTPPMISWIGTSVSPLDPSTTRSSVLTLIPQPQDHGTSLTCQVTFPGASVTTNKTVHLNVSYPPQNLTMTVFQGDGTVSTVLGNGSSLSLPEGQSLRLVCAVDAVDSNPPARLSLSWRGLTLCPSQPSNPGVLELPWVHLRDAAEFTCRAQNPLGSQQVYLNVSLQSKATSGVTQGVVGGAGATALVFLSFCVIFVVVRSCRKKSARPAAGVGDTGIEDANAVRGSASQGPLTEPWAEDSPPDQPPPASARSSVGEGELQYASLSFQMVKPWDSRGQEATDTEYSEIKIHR

[6] = tested on: Trypanosoma cruzi; test: Trypanosoma cruzi phosphomannomutase and mannose-1-phosphate guanylyltransferase assay; assay type: functional; conditions: 10 µM
[7] = molecular target: T3, Arginase-2, mitochondrial (Homo sapiens) (UniProt P78540); test: in vitro enzyme assay to detect the production of urea directly proportional to the activity of Arginase II; assay type: functional; conditions: 33.3 µM; also: in the data most compounds retested in dose-response had high values
T3 sequence (whole entry): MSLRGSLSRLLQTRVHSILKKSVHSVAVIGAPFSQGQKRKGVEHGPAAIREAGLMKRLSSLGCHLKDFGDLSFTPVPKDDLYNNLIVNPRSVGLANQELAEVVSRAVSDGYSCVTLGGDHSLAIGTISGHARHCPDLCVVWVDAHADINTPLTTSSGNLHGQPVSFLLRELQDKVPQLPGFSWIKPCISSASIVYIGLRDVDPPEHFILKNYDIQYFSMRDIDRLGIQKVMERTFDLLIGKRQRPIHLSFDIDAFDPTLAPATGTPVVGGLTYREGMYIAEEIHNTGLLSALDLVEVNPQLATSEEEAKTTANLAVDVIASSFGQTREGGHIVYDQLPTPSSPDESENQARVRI

[8] = molecular target: T4, Proteasome subunit beta (Trypanosoma cruzi) (UniProt O96673); test: Trypanosoma cruzi proteasome chymotrypsin-like activity (TcProtChymo) assay.; also: in the data most compounds retested in dose-response had high values; assay type: functional; conditions: 9.37 µM
T4 sequence (whole entry): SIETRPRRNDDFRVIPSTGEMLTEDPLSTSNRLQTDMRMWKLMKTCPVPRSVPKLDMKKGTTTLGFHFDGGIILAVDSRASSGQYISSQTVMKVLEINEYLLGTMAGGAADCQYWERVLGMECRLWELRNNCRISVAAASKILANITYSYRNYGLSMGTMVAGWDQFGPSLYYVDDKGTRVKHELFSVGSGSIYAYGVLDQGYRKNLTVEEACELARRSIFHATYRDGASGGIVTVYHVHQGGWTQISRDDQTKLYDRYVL

[9] = species on record: Homo sapiens; test: To identify inhibition of the IFN signalling (Jak-Stat) pathway via expression of an eGFP reporter gene under the control of an IFN-stimulated response element (ISRE) containing MxA promoter.; assay type: functional; conditions: 30 µM
[10] = molecular target: Shiga toxin 2 (Escherichia coli O157:H7) (UniProt P09385+P09386); test: E. coli 0.157:H7 Shiga Toxin SOP - stx2 screening assay; assay type: functional; conditions: 30 µM
[11] = molecular target: T5, Tyrosyl-tRNA synthetase, putative (Trypanosoma cruzi (strain CL Brener)) (UniProt Q4DSP6); test: Trypanosoma cruzi tyrosyl tRNA synthetase (TcYRS) _High Tyrosine SOP; assay type: functional; conditions: 30 µM; also: in the data most compounds retested in dose-response had high values
T5 sequence (whole entry): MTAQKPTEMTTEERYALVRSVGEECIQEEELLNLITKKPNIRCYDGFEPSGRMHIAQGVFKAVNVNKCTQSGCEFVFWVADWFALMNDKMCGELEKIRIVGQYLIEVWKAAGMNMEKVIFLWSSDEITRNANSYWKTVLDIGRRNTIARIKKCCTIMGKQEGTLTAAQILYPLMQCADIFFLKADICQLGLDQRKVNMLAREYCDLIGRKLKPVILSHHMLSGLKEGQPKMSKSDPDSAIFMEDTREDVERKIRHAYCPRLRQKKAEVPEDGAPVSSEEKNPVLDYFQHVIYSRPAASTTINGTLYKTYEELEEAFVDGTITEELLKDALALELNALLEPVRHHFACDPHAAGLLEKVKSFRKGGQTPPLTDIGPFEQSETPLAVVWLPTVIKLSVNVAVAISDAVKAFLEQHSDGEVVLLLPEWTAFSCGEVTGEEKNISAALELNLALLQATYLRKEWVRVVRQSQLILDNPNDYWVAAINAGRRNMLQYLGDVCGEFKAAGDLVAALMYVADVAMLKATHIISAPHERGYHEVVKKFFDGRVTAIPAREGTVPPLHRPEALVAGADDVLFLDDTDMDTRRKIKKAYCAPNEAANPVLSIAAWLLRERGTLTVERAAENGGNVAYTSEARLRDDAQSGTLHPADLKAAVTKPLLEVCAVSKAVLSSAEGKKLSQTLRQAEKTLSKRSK

[12] = molecular target: T5, Tyrosyl-tRNA synthetase, putative (Trypanosoma cruzi (strain CL Brener)); test: Trypanosoma cruzi tyrosyl tRNA synthetase (TcYRS) SOP; assay type: functional; conditions: 30 µM
[13] = molecular target: Chromo domain-containing protein 1 (Saccharomyces cerevisiae (strain ATCC 204508 / S288c) (Baker's yeast)) (UniProt P32657); test: ScCHD-1 Enzyme Inhibition Assay; assay type: functional; conditions: 30 µM; also: in the data most compounds retested in dose-response had high values
Chromo domain-containing protein 1 (Saccharomyces cerevisiae (strain ATCC 204508 / S288c) (Baker's yeast)), sequence (P32657 whole entry, the tested form may be a part): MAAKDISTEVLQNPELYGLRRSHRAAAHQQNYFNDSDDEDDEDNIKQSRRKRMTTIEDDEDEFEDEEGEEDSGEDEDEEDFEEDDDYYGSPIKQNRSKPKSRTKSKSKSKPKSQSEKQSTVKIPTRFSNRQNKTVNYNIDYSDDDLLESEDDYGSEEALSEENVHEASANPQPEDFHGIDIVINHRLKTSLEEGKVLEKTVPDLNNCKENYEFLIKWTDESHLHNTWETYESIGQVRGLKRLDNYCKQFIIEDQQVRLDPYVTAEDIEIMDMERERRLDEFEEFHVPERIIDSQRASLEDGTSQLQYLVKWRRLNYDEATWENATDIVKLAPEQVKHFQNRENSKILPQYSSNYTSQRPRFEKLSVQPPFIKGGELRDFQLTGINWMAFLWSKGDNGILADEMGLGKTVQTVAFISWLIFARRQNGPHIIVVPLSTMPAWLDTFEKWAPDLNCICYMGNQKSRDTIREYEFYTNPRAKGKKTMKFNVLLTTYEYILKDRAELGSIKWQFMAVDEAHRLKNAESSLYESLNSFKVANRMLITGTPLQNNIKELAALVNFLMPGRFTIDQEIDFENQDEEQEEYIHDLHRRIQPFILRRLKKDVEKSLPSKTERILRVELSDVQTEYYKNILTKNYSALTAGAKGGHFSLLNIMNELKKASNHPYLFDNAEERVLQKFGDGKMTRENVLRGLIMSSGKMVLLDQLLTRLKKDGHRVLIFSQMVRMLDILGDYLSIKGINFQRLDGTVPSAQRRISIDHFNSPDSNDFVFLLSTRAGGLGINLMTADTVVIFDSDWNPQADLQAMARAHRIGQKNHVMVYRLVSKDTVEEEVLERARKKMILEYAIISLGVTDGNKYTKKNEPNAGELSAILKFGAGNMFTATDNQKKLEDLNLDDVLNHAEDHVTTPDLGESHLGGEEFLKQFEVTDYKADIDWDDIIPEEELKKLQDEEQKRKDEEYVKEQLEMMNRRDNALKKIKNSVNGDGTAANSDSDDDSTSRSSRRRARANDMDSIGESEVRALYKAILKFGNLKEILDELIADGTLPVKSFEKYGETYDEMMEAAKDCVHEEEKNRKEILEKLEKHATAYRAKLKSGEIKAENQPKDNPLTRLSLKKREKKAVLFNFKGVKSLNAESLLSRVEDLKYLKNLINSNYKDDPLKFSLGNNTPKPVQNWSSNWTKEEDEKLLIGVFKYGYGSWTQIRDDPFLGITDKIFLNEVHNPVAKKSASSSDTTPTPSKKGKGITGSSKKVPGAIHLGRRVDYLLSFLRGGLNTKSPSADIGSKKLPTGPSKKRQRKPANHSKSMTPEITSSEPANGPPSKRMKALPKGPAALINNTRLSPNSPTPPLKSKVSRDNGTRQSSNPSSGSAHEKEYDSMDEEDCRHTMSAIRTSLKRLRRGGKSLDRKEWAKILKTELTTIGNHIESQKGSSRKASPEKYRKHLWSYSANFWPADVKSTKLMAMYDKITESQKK

Compound	Percent Effect [1] [%]	Percent Effect [2] [%]	Percent Effect [3] [%]	Percent Effect [4] [%]	Percent Effect [5] [%]	Percent Effect [6] [%]	Percent Effect [7] [%]	Percent Effect [8] [%]	Percent Effect [9] [%]	Percent Effect [10] [%]	Percent Effect [11] [%]	Percent Effect [12] [%]	Percent Effect [13] [%]
Cc1cc(N2CCN3CCCCC3C2)n2nc(C)c(C)c2n1 (stereo not given)	-1.84	6.94	-12.4	-4.39	-5.54	-2.43	-0.442	14.7	-15.5	4.77	4.21	10.3	-3.52
Cc1ccccc1CC(C)NCc1c(C)nn(C)c1N1CCOCC1 (stereo not given)	-3.17	-1.39	-4.34	-1.27	-1.05	5.93	-2.21	2.46	-20.6	16.3	3.16	2.56	102
CCN(Cc1cccnc1)CC1CCCO1 (stereo not given)	-3.64	0	6.87	-3.71	-1.05	-5.88	-6.82	1.77	3.09	-16.3	2.15	2.5	-3.4
O=C(COc1cccc(F)c1)N1C[C@@H](O)[C@H](N2CCCC2)C1	0.584	4.05	-0.878	10.1	2.64	4.94	0.696	7.33	-0.848	-11.4	0	-3.9	-18.1
Cc1n[nH]c2c1C(c1cnn(C)c1)SCC(=O)N2 (stereo not given)	-5.19	1.33	-2.64	11.3	3.08	-2.16	-11.4	11.8	6.26	-3.86	3.17	12.8	-9.44
